High-throughput results from PubChem BioAssay.
The list is not random: actives were taken first. Their share in the collection is about 3.5%.
MITF primary: MITF inhibitors, primary screen, biochemical, AlphaScreen, human; Microphthalmia-associated transcription factor (Homo sapiens), O75030; AlphaScreen MITF homodimerization, bead proximity signal; inhibition, % at 2.6 µM; hit rate 0.91% among 650,000; AID 1259374, 2018; in the data active means inhibition above about 50%
Target sequence (O75030 whole entry, looked up): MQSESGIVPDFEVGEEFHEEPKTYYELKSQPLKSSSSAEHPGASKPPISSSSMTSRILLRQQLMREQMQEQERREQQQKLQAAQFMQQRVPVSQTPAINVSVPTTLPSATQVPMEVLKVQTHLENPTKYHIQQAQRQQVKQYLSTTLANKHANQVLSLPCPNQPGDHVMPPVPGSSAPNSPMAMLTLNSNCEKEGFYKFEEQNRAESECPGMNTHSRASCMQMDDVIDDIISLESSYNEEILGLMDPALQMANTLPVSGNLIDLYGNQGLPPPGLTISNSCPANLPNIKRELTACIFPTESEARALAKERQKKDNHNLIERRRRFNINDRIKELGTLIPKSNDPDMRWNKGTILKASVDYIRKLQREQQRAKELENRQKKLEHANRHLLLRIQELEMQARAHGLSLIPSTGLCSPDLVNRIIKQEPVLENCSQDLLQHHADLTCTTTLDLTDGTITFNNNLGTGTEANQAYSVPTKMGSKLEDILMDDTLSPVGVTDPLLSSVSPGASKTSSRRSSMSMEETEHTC
TEAD-YAP inh: TEAD-YAP interaction inhibition, primary screen, TEAD-YAP interaction inhibitor project, luminescence, HEK-TIYL cells; TEAD-Gal4/YAP UAS-luciferase luminescence; inhibition, % at 9.12 µM; hit rate 1.4% among 640,000; AID 1259422, 2018; in the data active means inhibition above about 32%
FBW7 act: FBW7 E3 ligase activators, primary screen, biochemical, AlphaScreen, human; hit rate 0.13% among 650,000; normalized activity (activation), % at 26.1 µM; F-box/WD repeat-containing protein 7 (Homo sapiens), Q969H0; AlphaScreen FBW7–phospho-cyclin E peptide binding, activator screen; in the data active means normalized activity above about 1.9%;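 further: purified mutant Fbw7 with reduced substrate affinity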
GPR151 activ: activators of human GPR151, primary screen, cell-based, PathHunter beta-arrestin, luminescence. G-protein coupled receptor 151 (Homo sapiens), Q8TDV0. PathHunter beta-arrestin GPR151 cells. activation, % at 11.2 µM. hit rate 1% among 650,000. AID 1508602, 2020; in the data active means activation above about 4.9%
Hits are given with their value; 0 = inactive.

SMILES	MITF primary	TEAD-YAP inh	FBW7 act	GPR151 activ
COc1ccc(Br)cc1C1CC(=O)NC2=C1C(=O)CCC2 (stereo unspecified)	0	47.0	0	0
CC(=O)CC(O)(c1ccccc1)C(F)(F)C(F)F (stereo unspecified)	0	0	0	0
CC(=O)Nc1ccc(CC2(C)C(=O)Nc3cccc(Cl)c32)cc1 (stereo unspecified)	0	0	0	0
c1cncc(CNc2nc(NC3CC3)c3ncn(-c4ccsc4)c3n2)c1	0	40	0	0
CC1(C)CC(C(CCNCc2ccccc2)c2ccc(F)cc2)CCO1 (stereo unspecified)	0	0	0	0
CN1C2CCC1/C(=C\c1ccco1)C(=O)/C2=C\c1ccco1	54	0	0	0
O=C(N/N=C\c1ccc(O)cc1O)c1cncc(Br)c1	79	0	0	0
COc1ccc(C(=O)Nn2c(SCC(=O)NC3CCCCC3)nc3ccccc3c2=O)cc1	0	81	0	0
CC(=O)Nc1nc2c(C)cc(N)cc2s1	0	0	30	0
Cc1ccc(-n2ncc3c(N4CCCCC4)ncnc32)c(C)c1	0	0	0	0
Cc1cc(NC(=S)N(Cc2ccccc2)Cc2cccs2)ccc1Cl	0	44	0	0
COc1ccc(C2CC(=O)C3=C(C2)NC(C)=C(C(=O)OC(C)C)C3c2ccccc2OC(C)C)cc1 (stereo unspecified)	0	0	2.4	0
Fc1ccc(-n2ncc3c(NC4CCCC4)ncnc32)cc1	0	0	0	0
COc1ccc(CCNc2ncnc3c2nc(-c2ccc(N4CCOCC4)nc2)n3C(C)C)cc1	0	59.0	0	0
CC(=O)NCCNc1ncnc2sc3c(c12)CCCC3	0	0	0	0
CN(C)c1ccc(Nc2nc(NCC3CCCO3)c3ccccc3n2)cc1 (stereo unspecified)	60	0	0	0
Cc1ccc(S(=O)(=O)N2CCCCC2CCNC(=O)C(=O)NCCc2ccco2)cc1 (stereo unspecified)	0	47	0	0
COc1ccc(CCNc2nc(-c3ccc(C(=O)NC4CC4)cc3)nc3c2ncn3-c2ccccc2)cc1	0	0	0	0
Cc1ccc2nc(-c3ccc([N+](=O)[O-])cc3)cn2c1	0	0	0	0
COc1ccc(C2C(C(=O)Nc3cc(OC)c(OC)c(OC)c3)c3ccccc3C(=O)N2C)cc1 (stereo unspecified)	0	53.6	0	0
COc1ccccc1N1CC(C)Cn2c1nc1c2c(=O)n(Cc2ccc(F)cc2)c(=O)n1C (stereo unspecified)	0	0	0	0
COCCCNC(=O)C(=O)NCCC1=CCCCC1	0	0	0	0
Cc1cc(Cl)ccc1OCC(=O)Nc1nccs1	0	65	0	0
COc1ccc(/C=C2\C(=O)N(c3cccc(C(=O)O)c3)N=C2C)cc1OC	0	0	0	0
Cn1cc(CNc2nncc(-c3ccc4ccccc4c3)n2)cn1	0	34	0	0
SMILES	MITF primary	TEAD-YAP inh	FBW7 act	GPR151 activ
CCOc1cc(C(Nc2cccnc2)c2ccc3cccnc3c2O)ccc1O (stereo unspecified)	0	0	0	0
Cc1ccc(C(=O)Nc2ccccn2)cc1C	0	44	0	0
c1ccc(Nc2cc(Nc3ccccc3)ncn2)cc1	0	0	0	0
COc1ccc(-c2csc(NC(=O)c3cc(Cl)ccc3[N+](=O)[O-])n2)cc1C	0	53	0	0
O=C(NCc1cccs1)Nc1ccccc1	0	0	0	0
COc1cc(S(=O)(=O)N2c3ccccc3CC2C)ccc1Cl (stereo unspecified)	0	0	0	0
COc1ccc(SCCC(=O)Nc2nc3ccccc3s2)cc1	0	0	0	0
COc1ccc(/C=N/NC(=O)C(=O)NCCc2ccc(OC)c(OC)c2)c(OC)c1	0	0	0	0
CC1CCN(Cc2nnnn2CC(=O)N2CCC(c3ccccc3Cl)C2)CC1 (stereo unspecified)	0	0	0	0
COc1cc2nc(CN3CCN(c4ccccn4)CC3)[nH]c(=O)c2cc1OC	0	73	0	0
N#Cc1c(NC(=O)C2CC2c2ccccc2)sc2c1CCC2 (stereo unspecified)	0	42.6	0	0
COc1cc(Nc2nc(Nc3ccc(N4CCOCC4)cc3)c3ncn(C(C)C)c3n2)cc(OC)c1OC	0	33	0	0
CC[n+]1ccc(/C=C2\C=Cc3cc(C)ccc3N2C)cc1	0	58	0	0
Cc1ccc(/C=N/NC(=O)CNc2cccc(C)c2)cc1	0	38	0	0
CCc1ccc(C2=CC(c3ccc(OC)c(OC)c3)n3ncnc3N2)cc1 (stereo unspecified)	0	33	0	0
Cc1nc(C)c(C(=O)NC(C)c2cnn(-c3ccccc3C)c2C)s1 (stereo unspecified)	0	54	0	0
COC(=O)c1ccc(C2CC(=O)N3C(=C2C#N)SCC3(O)c2ccc(C)cc2)cc1 (stereo unspecified)	0	49.0	0	0
Cc1ncn(-c2ccc(Nc3ncc4cccc(-c5ccc(F)cc5)c4n3)cc2)n1	0	0	0	0
COc1ccc(CCn2c(C)c3c(=O)n(-c4nc5ccccc5s4)[nH]c3cc2=O)cc1	0	0	0	0
CCCN1C(=O)COc2ccc(-c3csc(NC(=O)C(CC)CC)n3)cc21	0	31.9	0	0
COc1cc(/C=N\NC(=O)c2c(C)nc3ccc(Cl)cn23)cc(OC)c1OC	0	0	0	0
CCN(CC)C(=O)C1CCCN(c2nc(NCCN3CCOCC3)c3ncn(C4CCCCC4)c3n2)C1 (stereo unspecified)	0	37.9	0	0
COc1cc(NC(=O)c2cccc(-n3ncc4cc(Nc5ccccc5F)ccc43)c2)cc(OC)c1OC	0	33	0	0
CNc1nc(N/N=C/c2ccc(OC)c(OC)c2)nc(Nc2cccc(C(F)(F)F)c2)n1	0	52.9	0	0
COc1ccccc1-n1cc(C(=O)NCC(=O)Nc2ccccn2)c2ccccc2c1=O	0	0	0	0
Cc1ccc(-n2cc(-c3ccc(C(=O)N4CCCC4)cn3)cn2)cc1	0	0	0	0
COc1ccc(C2Nc3ccccc3NC3=C2C(=O)NC3)cc1 (stereo unspecified)	0	0	0	0
CCOC(=O)N1CCc2c(sc3ncn(CC(=O)c4ccccc4)c(=O)c23)C1	0	49	0	0
COc1ccc(O)c(CN2CCCC(CCC(=O)NCc3ccccc3F)C2)c1 (stereo unspecified)	0	0	0	0
O=C(COC(=O)c1cccc(N2C(=O)c3ccccc3C2=O)c1)c1ccccc1	0	0	0	0
